USP1-UAF1 inh – blocks the human USP1/UAF1 deubiquitinase complex; AID 743255; hit rate 0.23% among 390,000; recombinant USP1/UAF1, Ub-Rhodamine cleavage fluorescence; Potency, µM (series often up to 57.1 µM), actives largely listed as inhibitors; O94782; active = well fitted inhibition curve with a large enough effect; inconclusive = small, poorly fitted or top-dose-only effect; inactive = no such curve, though single readings can be large or run the other way; also: nearly all actives have a fitted effect of over 60% in size
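USP1/UAF1 complex at 1 nM was preincubated with compound for 15 min at room temperature, then Ub-Rho substrate (150nM final) was added. Fluorescence (480/540 nm) was read kinetically, 6 reads every 60 seconds.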
TRHR PAM – allosteric enhancers of human TRH receptor | AID 493056 | enhancement, % at 2 µM | hit rate 0.66% among 360,000 | TRHR cells, fluo-8 calcium fluorescence, EC20 TRH enhancement; in the data active = enhancement above about 30%
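TRHR-expressing cells loaded with fluo-8 calcium dye were read kinetically (ex 480/em 530) during compound addition, then stimulated with an EC20 of TRH (10 nM final). Enhancement of the Gq-mediated intracellular calcium response was scored.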
D1 ag – agonists of human D1 dopamine receptor. P21728. AID 504660. hit rate 1% among 360,000. HEK293 T-REx D1 cells, calcium flux, agonist mode. activation, % at 2 µM
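Agonism was scored from calcium flux recorded over 180 s (1 read/s) after pintool compound addition, following a 10-cycle baseline. Cells were inducible force-coupled HEK293 TREx D1, plated overnight at 30 C and loaded with no-wash calcium dye.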
D1 antag – antagonists of human D1 dopamine receptor; P21728; HEK293 TREx D1 cells, calcium flux, dopamine EC80; hits give low values; activity change, negative = inhibition, % at 10 µM; hit rate 3.2% among 360,000; AID 504652; in the data active = activity change below about -30%
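Inducible Hek293 Trex D1 cells (tetracycline, overnight, 30 C). Calcium dye 30–90 min RT. Antagonist mode: EC80 dopamine added after 180 s compound read.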
TRHR ag – TRH receptor (human) agonism; activation, % at 2 µM; hit rate 0.18% among 360,000; P34981; TRHR cells, calcium flux fluo-8, FDSS agonist mode
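TRHR-expressing cells loaded with fluo-8 calcium dye; 23 nL library compound pin-transferred, kinetic FDSS fluorescence (Ex 480/Em 530) recorded about 180 s for agonist-induced calcium release, before a 10 nM TRH EC20 addition for potentiator mode.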
D1 PAM – enhances dopamine response at the human D1 receptor. P21728. HEK293 TREx D1 cells, calcium flux, dopamine EC20 potentiation. potentiation, % at 10 µM. hit rate 0.036% among 360,000. AID 504651; in the data active = potentiation above about 30%
Each line names hits and unclear results; the compound was inactive in the other large screens; ! = not active in a repeat. Compounds with a hit are over-represented: about 4.4% of the library has one in this group of screens. Rule as the data show it, unless noted: active = activation above about 30%; inactive = the rest.

Cc1c(OCC(=O)OC(C)(C)C)ccc2c3c(c(=O)oc12)CCC3	none
CC(C)(CNC(=O)Cc1ccc(Br)cc1)N1CCOCC1	D1 antag -37.3
C=Cc1ccc(Cn2c(=O)cc(C)c3c(C)nn(C)c32)cc1	D1 ag 51
CCOC(=O)c1cc(C#N)c(NCc2ccccc2)nc1C	D1 antag -43
CCN1CCN(c2ccc(NC(=O)c3ccc(F)cc3)cc2Cl)CC1	D1 antag -40
CCc1cccc(-n2c(=O)c3cccnc3n2CC(=O)Nc2ccc(OC)c(Cl)c2)c1	D1 antag -63
CN1CCN(C(=S)Nc2ccc([N+](=O)[O-])cc2)CC1	D1 antag -33
CN(C(=O)COC(=O)c1cccc(F)c1)c1ccccc1	none
O=C(CCC(=O)N1CCOc2ccc(Cl)cc21)NCc1ccccc1	none
O=C1C=C(Nc2ccccc2C(=O)O)c2ccccc2C1=O	USP1-UAF1 inh 7.94µM
Cc1nc2ccccc2n1C1CCN(CC(=O)NCc2ccc(F)cc2)CC1	D1 antag -43
COc1ccc(CNC(=O)CN2C(=O)COc3ccc(S(=O)(=O)Nc4ccccc4)cc32)cc1	none
O=C(NN=Cc1c[nH]c2ccccc12)NN=Cc1c[nH]c2ccccc12	none (no result: TRHR PAM, D1 ag, D1 antag, TRHR ag, D1 PAM)
Cc1ccccc1C(=O)Nc1ccc(CN2CCOCC2)cc1	none
Cc1c(NC(=O)c2ccc(C(C)(C)C)cc2)cccc1[N+](=O)[O-]	D1 antag -42
COc1ccccc1NC(=O)Cn1c(=O)n(-c2cccc(C)c2)c(=O)c2c1c1cc(C)ccc1n2C	none
CN1CCC(N(C)C(=S)Nc2ccc(F)cc2)CC1	none
CN(Cc1ccccc1)C(=S)NC(=O)c1cccs1	TRHR PAM 44
CCOc1ccccc1NC(=O)Cn1c(=O)n(CC(=O)NCc2ccccc2Cl)c(=O)c2sccc21	none
Cc1cc(C)c(NS(=O)(=O)c2ccc(-c3coc(C)n3)cc2)c(C)c1	none
Cc1sc(NC(=O)CSc2nnc(C(C)C)n2C)c(C#N)c1C	none
O=C(O)c1cccc(N/N=C/c2cccnc2)c1	D1 antag -31
O=C(CCN1C(=O)S/C(=C\C=C\c2ccccc2)C1=O)Nc1ccc(O)cc1	D1 antag -38.4
CCCCC1=NN(C(=O)c2ccco2)C(O)(C(F)(F)F)C1 (configuration not stated)	TRHR PAM 36
CC(=O)c1cccc(NC(=O)c2cc3nc(-c4ccc(Br)cc4)cc(C(F)(F)F)n3n2)c1	none
Cc1ccccc1-c1noc(-c2nnn(-c3ccccc3C)c2N)n1	none
CC(C)(C)NC[C@@H](O)COc1cccc2c1CCCC2=O	none
Cc1ccc(-n2nnnc2CNC(=O)C(C)C)cc1C	none
CN(C)c1ccc(C2C=C(c3ccccc3)Nc3nnnn32)cc1 (configuration not stated)	D1 ag 30.8
CCC(O)c1nc2ccccc2n1CCOc1cc(C)cc(C)c1 (configuration not stated)	none
O=C1c2ccccc2S(=O)(=O)N1CC1CC(c2ccc(Cl)cc2)=NO1 (configuration not stated)	D1 antag -34.4
COc1cc(CNCCN2CCOCC2)ccc1OCc1ccc(Cl)cc1	none
Cc1ccc(C(=O)Nc2ccc(Oc3cccc(C(F)(F)F)c3)nc2)cc1	D1 antag -30.6
Cc1[nH]c(C)c(S(=O)(=O)NCc2ccc(F)cc2)c1C(=O)N1CCCCC1	none
Cc1ccc(CN2CCCn3nc(C(=O)NCc4ccc(N(C)C)cc4)cc3C2=O)cc1	none

Screening results: PubChem BioAssay, National Center for Advancing Translational Sciences (NCATS)
